Laboratory results taken from PubChem BioAssay (NCATS).
Several values for one entry are separate records, joined by “and”; a condition that tells them apart may be missing. Identical values can stand only once. Inconclusive results are not listed. Activity calls are given as the source filed them. Unless noted, calls follow the shape of the dose curve; as a rule, active = well fitted curve in the direction sought with a large enough effect; inconclusive = small, poorly fitted or top-dose-only effect, or another doubt; inactive = no such curve, though single readings can be large; an effect the other way counts as inactive or inconclusive.

Key:
[1] = qHTS assay for small molecule disruptors of the mitochondrial membrane potential - 1 hr assay (AID 651754; calls by dose curve; also: % is scaled to controls: 0 for no effect and ±100 for the full control effect; nearly all actives have a fitted effect of over 35% in size)
Method in brief: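 HepG2, 2,000 cells/well, overnight attachment; cpd or DMSO 1 hr, 37C/5% CO2; Mito-MPS dye 30 min, 37C; fluorescence monomer (490/535) and aggregate (540/590).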

[2] = qHTS assay for small molecule disruptors of the mitochondrial membrane potential - 5 hr assay (AID 651755; calls by dose curve; also: % is scaled to controls: 0 for no effect and ±100 for the full control effect; nearly all actives have a fitted effect of over 40% in size)
Method in brief: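 HepG2 cells (2,000/well), attached overnight, exposed to compound 5 hr at 37C, then Mito-MPS dye 30 min. Fluorescence read for monomers (490/535 nm) and aggregates (540/590 nm).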

[3] = molecular target: Tumor necrosis factor (Homo sapiens) (UniProt P01375); test: qHTS assay to identify small molecules that stimulate Tumor Necrosis Factor-alpha (TNF-alpha) secretion (AID 651757; active = well fitted curve in the direction sought with a large enough effect in the signal ratio; the % refers to the signal ratio; also: 0% is about no effect)
Method in brief: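 Read-out is HTRF, a TR-FRET sandwich of cryptate- and XL665-labeled anti-TNF-alpha antibodies detecting cytokine secreted by THP-1 cells. Cells had been incubated with test compounds at 37 C for 17 hrs beforehand.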

[4] = qHTS assay for environmental chemicals that activate the Aryl hydrocarbon Receptor (AhR) signaling pathway (AID 651777); conditions: 1A2-DRE human hepatoma cells, luciferase, 24 h; activation: hits give high values; also: % of control where 0% means no effect; nearly all actives have a fitted effect of over 15% in size
Method in brief: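 Concentration–response screening used 1,200 1A2-DRE cells per well, 24 hr compound exposure (37 C, 5% CO2), and One-Glo luminescence as the AhR-driven CYP1A2 reporter signal.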

[5] = molecular target: Peroxisome proliferator-activated receptor alpha (Homo sapiens) (UniProt Q07869); test: qHTS assay for small molecule agonists of the peroxisome proliferator-activated receptor alpha (PPARalpha) signaling pathway (AID 651778); conditions: PathHunter PPARalpha complementation, chemiluminescence, 6 h; hits give high values; also: % of control where 0% means no effect
Method in brief: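 Enzyme-fragment complementation assay in which ligand-bound PPARalpha translocates and forms an active enzyme that generates chemiluminescence. Cells were plated overnight, exposed to compound for 6 hr at 37 C, and then given detection reagent for 60 min at room temperature.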

[6] = molecular target: Nuclear receptor ROR-gamma (Homo sapiens) (UniProt P51449); test: qHTS assay for small molecule antagonists of the retinoid-related orphan receptor gamma (ROR-gamma) signaling pathway (AID 651802);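 also: luciferase reporter luminescence driven by ROR response element; series mostly up to about 92 µM; % is scaled to controls: 0 for no effect and ±100 for the full control effect; nearly all actives have a fitted effect of over 60% in size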
Method in brief: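 CHO, TET-inducible ROR + RORE-LUC reporter, 1536-well qHTS. Compound pinned, doxycycline added, 16hr 37C/5% CO2. ONE-Glo, 30 min RT, luminescence; signal drop scored as antagonism.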

[7] = qHTS assay for small molecule agonists of the antioxidant response element (ARE) signaling pathway measured by Nrf2-dependant transcriptional activity (AID 720636; active = well fitted curve in the direction sought with a large enough effect in the repeat runs; an effect the other way counts as inactive or inconclusive;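 also: HepG2 cells with an ARE-driven luciferase reporter; % of control where 0% means no effect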)
Method in brief: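 Attachment 6 hr at 37 C, then compound versus DMSO vehicle for 16 hr in ARE-luc HepG2 cells (1% dialyzed FBS); luminescence recorded 30 min after ONE-Glo addition at room temperature.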

[8] = qHTS assay for small molecule antagonists of the retinoid-related orphan receptor gamma (ROR-gamma) signaling pathway - cell viability counter screen (AID 720652; active = well fitted curve in the direction sought with a large enough effect in the repeat runs; an effect the other way counts as inactive or inconclusive;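 also: series mostly up to about 92 µM; compound exposure lasted 16 hr before ATP read; % is scaled to controls: 0 for no effect and ±100 for the full control effect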)
Method in brief: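 Luminescence from CellTiter-Glo after 30 min at room temperature reported cellular ATP as the cytotoxicity measure. Cells were the CHO reporter line with doxycycline-induced ROR-gamma expression, exposed to compound for 16 hr at 37 C.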

[9] = qHTS assay for small molecule agonists of the antioxidant response element (ARE) signaling pathway measured by Nrf2-dependant transcriptional activity - cell viability counter screen (AID 720653; active = well fitted curve in the direction sought with a large enough effect in the repeat runs; an effect the other way counts as inactive or inconclusive; also: % is scaled to controls: 0 for no effect and ±100 for the full control effect); conditions: ARE-bla HepG2 viability, CellTiter-Glo ATP luminescence, 16 h; hits give low values
Method in brief: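 ARE-bla HepG2 cells treated with compounds for 16 h at 37C; this counter screen measures viability as intracellular ATP by CellTiter-Glo luminescence after 30 min at room temperature.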

[10] = qHTS assay for cell viability of HEK293 cells (AID 743288); conditions: ATP luminescence (CellTiter-Glo), 18 h, hits give low values; also: % is scaled to controls: 0 for no effect and ±100 for the full control effect; nearly all actives have a fitted effect of over 50% in size
Method in brief: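 The Tox21 protocol used parental HEK293 cells treated for 18 h at 37 C with compounds delivered by pintool; ATP-coupled luminescence after 30 min at room temperature gave viability.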

[11] = qHTS assay for cell viability of the p53RE-bla HCT-116 cell line (AID 743292); also: % is scaled to controls: 0 for no effect and ±100 for the full control effect; nearly all actives have a fitted effect of over 55% in size
Method in brief: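 Compound-exposed HCT-116 (p53RE-bla) cells, 4,000 per well, were kept 16 h at 37 C following a 5 h preincubation. Cell number was estimated from total ATP by CellTiter-Glo luminescence read after 30 min at room temperature.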

[12] = molecular target: Nuclear receptor subfamily 1 group I member 2 (Rattus norvegicus) (UniProt Q9R1A7); test: qHTS assay for small molecule activators of the rat pregnane X receptor (rPXR) signaling pathway (AID 651751; call rule not given here; also: 0% is about no effect); conditions: rPXR reporter cells, luciferase (One-Glo), 24 h
[13] = qHTS assay for small molecule activators of the human pregnane X receptor (PXR) signaling pathway (AID 720659; call rule not given here; also: 0% is about no effect)

Sequence of Nuclear receptor subfamily 1 group I member 2 (Rattus norvegicus) (Q9R1A7 whole entry, looked up): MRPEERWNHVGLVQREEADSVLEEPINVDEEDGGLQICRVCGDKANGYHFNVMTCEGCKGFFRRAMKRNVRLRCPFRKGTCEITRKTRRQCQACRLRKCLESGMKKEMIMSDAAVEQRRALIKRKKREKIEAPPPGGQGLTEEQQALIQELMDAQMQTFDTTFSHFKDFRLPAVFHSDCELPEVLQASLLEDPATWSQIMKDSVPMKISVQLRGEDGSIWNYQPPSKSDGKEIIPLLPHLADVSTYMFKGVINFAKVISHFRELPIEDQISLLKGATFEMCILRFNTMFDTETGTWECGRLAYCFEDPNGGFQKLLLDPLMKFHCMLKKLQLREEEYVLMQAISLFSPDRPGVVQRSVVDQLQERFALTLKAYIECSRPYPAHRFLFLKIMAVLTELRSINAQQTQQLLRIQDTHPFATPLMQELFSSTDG
Sequence of Peroxisome proliferator-activated receptor alpha (Homo sapiens) (Q07869 whole entry, looked up, the tested form may be a part): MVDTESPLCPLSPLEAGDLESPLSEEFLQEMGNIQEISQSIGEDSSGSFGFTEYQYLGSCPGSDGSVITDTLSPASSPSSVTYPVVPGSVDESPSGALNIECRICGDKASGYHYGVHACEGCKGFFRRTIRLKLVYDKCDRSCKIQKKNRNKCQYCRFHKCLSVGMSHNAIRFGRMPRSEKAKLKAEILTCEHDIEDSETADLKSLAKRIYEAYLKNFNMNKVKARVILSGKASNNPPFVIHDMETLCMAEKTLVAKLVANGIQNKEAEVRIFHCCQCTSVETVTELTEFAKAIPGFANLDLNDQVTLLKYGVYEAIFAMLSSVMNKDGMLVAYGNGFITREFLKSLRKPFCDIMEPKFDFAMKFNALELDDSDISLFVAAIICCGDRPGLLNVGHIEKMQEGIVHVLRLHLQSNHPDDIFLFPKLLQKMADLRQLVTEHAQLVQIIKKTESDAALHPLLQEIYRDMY
Sequence of Tumor necrosis factor (Homo sapiens) (P01375 whole entry, looked up): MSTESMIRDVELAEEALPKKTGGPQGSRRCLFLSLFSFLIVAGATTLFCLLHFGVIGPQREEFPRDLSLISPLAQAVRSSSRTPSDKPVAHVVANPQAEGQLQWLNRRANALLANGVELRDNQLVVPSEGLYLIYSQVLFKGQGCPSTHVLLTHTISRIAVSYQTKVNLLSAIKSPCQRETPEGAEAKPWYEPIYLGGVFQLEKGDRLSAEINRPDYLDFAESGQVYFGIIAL
Sequence of Nuclear receptor ROR-gamma (Homo sapiens) (P51449 whole entry, looked up): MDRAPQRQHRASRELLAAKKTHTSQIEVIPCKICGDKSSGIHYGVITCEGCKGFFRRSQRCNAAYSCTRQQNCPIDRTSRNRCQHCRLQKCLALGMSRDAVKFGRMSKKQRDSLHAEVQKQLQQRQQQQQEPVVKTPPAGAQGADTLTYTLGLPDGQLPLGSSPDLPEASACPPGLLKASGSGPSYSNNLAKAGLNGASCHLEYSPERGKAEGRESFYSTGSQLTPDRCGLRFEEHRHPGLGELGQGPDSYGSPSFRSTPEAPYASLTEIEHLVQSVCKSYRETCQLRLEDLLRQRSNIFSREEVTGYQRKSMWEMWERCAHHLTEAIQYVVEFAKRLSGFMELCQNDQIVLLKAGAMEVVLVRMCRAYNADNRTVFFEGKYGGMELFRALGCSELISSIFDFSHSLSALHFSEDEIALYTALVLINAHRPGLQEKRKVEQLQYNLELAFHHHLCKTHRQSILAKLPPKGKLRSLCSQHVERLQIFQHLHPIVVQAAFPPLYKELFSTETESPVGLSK

Cc1cc(C)cc(O)c1
inactive: Potency [1] | Potency [2] | Potency [3] | activation [4] -0.55% | max response [5] -2.86% | Potency [6] | outcome [7] | Potency [8] | max response [9] -0.981% | max response [10] -5.39% | Potency [11] | max response [12] -0.901% | outcome [13]

CCCCN(CCO)CCCC
inactive: Potency [1] | Potency [2] | Potency [3] | activation [4] -0.692% | max response [5] -1.07% | Potency [6] | outcome [7] | max response [9] -4.16% | max response [10] -7.26% | Potency [11] | max response [12] 1.69% | outcome [13]

CN(C)CCCNCCCN
inactive: Potency [1] | Potency [2] | Potency [3] | activation [4] 0.0352% | max response [5] -2.56% | Potency [6] | outcome [7] | Potency [8] | max response [9] -2.03% | max response [10] -0.667% | Potency [11] | max response [12] -0.438% | outcome [13]

CCC1CO1 (stereo not given)
inactive: Potency [1] | Potency [2] | Potency [3] | activation [4] 0.0109% | max response [5] -1.3% | Potency [6] | outcome [7] | Potency [8] | max response [9] 1.19% | Potency [11] | max response [12] 4.08% | outcome [13]

NC(=O)NC(N)=O
inactive: Potency [1] | Potency [2] | Potency [3] | activation [4] 2.56% | max response [5] -2.74% | Potency [6] | outcome [7] | Potency [8] | max response [9] -4.93% | Potency [11] | max response [12] -0.329% | outcome [13]

CCC(C)(C)C(=O)O
inactive: Potency [1] | Potency [2] | Potency [3] | activation [4] 0.179% | max response [5] -5.15% | Potency [6] | outcome [7] | Potency [8] | max response [9] -0.295% | Potency [11] | max response [12] 5.04% | outcome [13]

CC(C)C(C)C
inactive: Potency [1] | Potency [2] | Potency [3] | activation [4] 1.04% | max response [5] -4.01% | Potency [6] | outcome [7] | Potency [8] | max response [9] -1.72% | max response [10] 2.97% | Potency [11] | max response [12] 9.63% | outcome [13]

CC(C)c1ccccc1
inactive: Potency [1] | Potency [2] | Potency [3] | activation [4] -1.48% | max response [5] 3.38% | Potency [6] | outcome [7] | Potency [8] | max response [9] -7.17% | max response [10] -0.678% | Potency [11] | max response [12] -5.7% | outcome [13]

NC(=O)c1ccccc1[N+](=O)[O-]
inactive: Potency [1] | Potency [2] | Potency [3] | activation [4] -0.127% | max response [5] -0.939% | Potency [6] | outcome [7] | Potency [8] | max response [9] -0.414% | Potency [11] | max response [12] -1.43% | outcome [13]

CC(=O)c1cc(C)oc1C
inactive: Potency [1] | Potency [2] | Potency [3] | activation [4] 0.74% | max response [5] -8.47% | Potency [6] | outcome [7] | Potency [8] | max response [9] 1.5% | max response [10] -13.5% | Potency [11] | max response [12] 1.56% | outcome [13]

c1ccc(Nc2ccccc2)cc1
inactive: Potency [1] | Potency [2] | Potency [3] | activation [4] 0.217% and 3.92% | max response [5] -3.04% and -2.25% | Potency [6] | outcome [7] | Potency [8] | max response [9] -1.43% and -3.7% | max response [10] -6.24% and -7.97% | Potency [11] | max response [12] 1.12% and -1.15% | outcome [13]

O=C(O)c1cccc(Cl)c1Cl
inactive: Potency [1] | Potency [2] | Potency [3] | activation [4] -1.06% | max response [5] -2.92% | Potency [6] | outcome [7] | Potency [8] | max response [9] 3.31% | max response [10] 6.72% | Potency [11] | max response [12] -3.88% | outcome [13]

C=C(C)C(=O)OCCCCCC
inactive: Potency [1] | Potency [2] | Potency [3] | max response [5] -8.01% | Potency [6] | outcome [7] | Potency [8] | max response [9] -4.89% | max response [10] 6.76% | Potency [11] | max response [12] -0.698% | outcome [13]

O=[N+]([O-])c1ccc(NCCO)c(OCCO)c1
inactive: Potency [1] | Potency [2] | Potency [3] | activation [4] 0.85% | max response [5] -4.01% | outcome [7] | Potency [8] | max response [9] 6.98% | max response [10] -2.57% | Potency [11] | max response [12] -2.89% | outcome [13]
